High-throughput results (PubChem BioAssay)
HCV inh = inhibitors of hepatitis C virus infection. Huh7.5.1 HCVcc-Cre infection, luciferase reporter, 44 h. hit rate 3.4% among 340,000. Potency, µM (titrated, usually from 41.8 µM), for inactives: top-dose activity change, negative = inhibition, usual class: inhibitors; further: potency means the concentration at half of the fitted maximal effect
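HCVcc-Cre virus at an moi near 0.5 was added right after compound to cells cultured 4 h from seeding (1,000 cells/well). Luciferase activity was determined 44 h later, 15 min after substrate addition at RT.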
HCMV antiviral = blocks human cytomegalovirus replication; HFF cells, HCMV-luciferase reporter, 72 h; hits give low values; hit rate 4.5% among 410,000; activity change, negative = inhibition, % at 57.5 µM; in the data active means activity change below about -60%; inconclusive means no clear call, values can overlap the other calls; inactive means above about -39%
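Two compound doses tested in HFFs infected with HCMV-luciferase, MOI 1 PFU/cell, 72 h at 37C. Lysate luminescence read with OneGlo; data normalized against buffer-only and 10uM Salinomycin inhibitor controls.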
Giardia FBPA inh = Giardia lamblia aldolase inhibition. A8B2U2. purified Giardia FBPA. Potency, µM (top dose mostly 59.6 µM), for the others: at the highest dose activity, negative = inhibition, usual class: inhibitors. hit rate 0.71% among 290,000. AID 2451; further: potency means the concentration at half of the fitted maximal effect; nearly all actives have a fitted effect of over 55% in size
Target sequence (A8B2U2 whole entry, looked up): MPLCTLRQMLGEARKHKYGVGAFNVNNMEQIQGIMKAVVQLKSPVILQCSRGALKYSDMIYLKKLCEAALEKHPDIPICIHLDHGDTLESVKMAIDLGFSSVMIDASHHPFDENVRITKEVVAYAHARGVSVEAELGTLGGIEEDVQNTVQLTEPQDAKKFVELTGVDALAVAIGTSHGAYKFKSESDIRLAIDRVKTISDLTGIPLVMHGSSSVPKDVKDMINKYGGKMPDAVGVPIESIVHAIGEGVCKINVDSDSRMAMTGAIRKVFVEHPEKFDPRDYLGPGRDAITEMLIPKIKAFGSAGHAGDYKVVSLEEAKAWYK
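Giardia FBPA (40 nM reagent) was preincubated 10 min at RT with compound (up to 57.5 uM final), then substrate plus GAPDH/TPI/NAD/arsenate coupling system with diaphorase/resazurin was added; resorufin fluorescence (525/598 nm) was read after 20 min.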
Lassa entry inh = blocks Lassa virus binding to or entry into cells | AID 540256 | hit rate 1.2% among 300,000 | Potency, µM (titrated, usually from 37.9 µM), inactives show at the top dose activity change, negative = inhibition, hits mostly inhibitors | Lassa virus pseudotype entry inhibition, cell reporter; calls by dose curve; tested in HEK293 cells; further: potency means the concentration at half of the fitted maximal effect; nearly all actives have a fitted effect of over 50% in size
FMDV antiviral = blocks foot and mouth disease virus; Potency, µM (titrated, usually from 57.9 µM), for inactives: at the highest dose activity change, negative = inhibition, most hits filed as inhibitors; hit rate 1.2% among 410,000; FMDV antiviral cell-based qHTS; calls by dose curve; tested in HEK293T cells; further: read-out not given here; potency means the concentration at half of the fitted maximal effect; nearly all actives have a fitted effect of over 45% in size
Marburg entry inh = inhibitors of Marburg virus binding or cell entry; Marburg virus pseudotyped entry inhibition, cell reporter; Potency, µM (series often up to 37.8 µM), inactives show at the highest dose activity change, negative = inhibition, usual class: inhibitors; hit rate 1.8% among 300,000; AID 540276; calls by dose curve; tested in HEK293 cells; further: potency means the concentration at half of the fitted maximal effect
An asterisk follows results filed as active; ? = inconclusive; nt = no result given; ! = a repeat was not active; [ ] = remark or other dose. Rows were chosen to be rich in hits. Some 8.3% of all compounds tested hit in one or more screens of this group. Unless noted, the call rests on the fitted dose curve; in most records, active means well fitted curve in the direction sought with a large enough effect; inconclusive means small, poorly fitted or top-dose-only effect, or another doubt; inactive means no such curve, though single readings can be large; an effect the other way counts as inactive or inconclusive. On the % scale 0 is the no-effect control and ±100 the full control effect.

SMILES	HCV inh	HCMV antiviral	Giardia FBPA inh	Lassa entry inh	FMDV antiviral	Marburg entry inh
CCn1cc(C(=O)c2cccs2)c2ccccc21	?	13	-6%	3%	-12%	16%
CC(=O)OCC1=C(C(=O)O)N2C(=O)[C@@H](NC(=O)Cc3cccs3)[C@H]2SC1	0.56µM*!	0	?	-4%	0%	?
NC(C(=O)O)c1nn[nH]n1 (stereo not drawn)	nt	nt	22%	nt	nt	nt
COc1ccc(CN(C)CC(O)COc2ccc(-c3ccccc3)cc2)cc1OC (stereo not drawn)	7.1µM*	29	-7%	?	-14%	?
CCc1ccc(OCC(=O)Nc2cc(-c3nc4cc(C)ccc4o3)ccc2C)cc1	nt	50	nt	?	0%	?
CCc1noc(-c2ccc(N3CCCCC3C)c([N+](=O)[O-])c2)n1 (stereo not drawn)	nt	55	nt	-3%[46.1 µM]	37%	-2%[46.1 µM]
Cc1ccc(NC(=O)c2ccc(Nc3c([N+](=O)[O-])cc([N+](=O)[O-])cc3[N+](=O)[O-])cc2)cc1	10µM*	-94*	?	?	13µM*	10µM*
CCN(CC(=O)N1CCC(C)CC1)S(=O)(=O)c1ccc(C)cc1	20%	8	nt	-1%	4%	3%
COc1ccc(CC(=O)Nc2cc(Cl)ccc2N2CCCC2)cc1	?	-63*	-13%	-15%	-9%	?
CSc1ccc(C(=O)c2[nH]c(=O)[nH]c2C)cc1	6.3µM*!	-2	-2%	-6%	2%	?
NC(N)=N/N=C/c1ccc(OCc2ccccc2)c(OCc2ccccc2)c1	?	-103*	2%	?	28%	?
O=C(/C=C/c1ccccc1)NC(NC(=S)Nc1ccc(Cl)cc1)C(Cl)(Cl)Cl (stereo not drawn)	?	?	-1%	?	-21%	4.6µM*
Cc1cc(C)c2oc(C(=O)Nc3nc4ccc(Cl)cc4s3)cc(=O)c2c1	nt	8	nt	3%[46.1 µM]	-6%	-5%[46.1 µM]
CCCCn1c(SCc2ccc(C(=O)OC)o2)nc2cc(S(N)(=O)=O)ccc21	2.5µM*	-39	?	?	nt	-37%
c1csc(-c2nc(N3CCOCC3)c3ccccc3n2)c1	11µM*	-8	13%	-26%	?	?
O=C1/C(=C/c2ccncc2)N2CCC1CC2	-12%	4	5%	?	10%	?
NC(=O)c1sc2nc(-c3ccccc3)c3c(c2c1N)CCCC3	-22%	-61*	28%	nt	?	nt
C=CCNc1nc(C(F)(F)F)nc2c1nnn2Cc1ccccc1Cl	1%	24	6%	nt	-16%	nt
COC(=O)Nc1nc(C)c(C(=O)c2ccccc2)s1	-14%	87	-4%	?	10%	?
CCOCCCn1cc(C(=O)c2cc(Br)ccc2O)cc(C#N)c1=O	-18%	12	8%	?	6%	-27%[46.1 µM]
CCC1CCC2(CC1)NC(=O)N(CC(=O)Nc1cccc(S(=O)(=O)N(C)c3ccccc3)c1)C2=O (stereo not drawn)	8.9µM*	-13	nt	nt	-25%	nt
CN1CCN(c2ccc(NC(=S)NC(=O)c3cccc4c(Br)cccc34)cc2)CC1	?	15	-16%	-20%[46.1 µM]	-17%	?
CCCCCn1c(=O)c(C(=O)NCc2ccccc2Cl)c(O)c2ccccc21	6%	-74*	27%	nt	-28%	nt
CCN(c1ccc(NC(=O)c2ccc(N3CCCC3=O)cc2)cc1)C(C)C	?	-70*	nt	?	?	?
CCCCC(=NCCc1c(C)[nH]c2ccccc12)C1=C(O)CC(c2ccccc2)CC1=O (stereo not drawn)	?	12	-1%	8.9µM*	-18%	?
SMILES	HCV inh	HCMV antiviral	Giardia FBPA inh	Lassa entry inh	FMDV antiviral	Marburg entry inh
COC(=O)c1c(-c2cc(OC)cc(OC)c2)sc2ccc(OC)cc12	13µM*	1	nt	nt	14%	nt
CCCCn1cc(S(=O)(=O)c2ccc(Cl)cc2)c(=O)c2cc(F)c(N3CCCCC3)cc21	nt	-1	nt	0%[46.1 µM]	-18%	nt
COc1ccc(C(=O)Nc2nc(-c3ccccc3)c(C(C)=O)s2)c(OC)c1	13µM*	13	0%	nt	29%	?
CCNc1nc(NCC)n2c(SC(C)C(=O)c3ccc(C)cc3)nnc2n1 (stereo not drawn)	?	?	0%	-14%	?	12µM*
COc1ccccc1-c1c(C)nn2c(N3CCN(c4ccc(F)cc4)CC3)cc(C)nc12	nt	-15	nt	5%[46.1 µM]	?	nt
CCC1CCc2c(sc(NC(=O)c3ccco3)c2C(N)=O)C1 (stereo not drawn)	4µM*	80	-4%	?	36%	-2%
Fc1ccc(C(OCCN2CCCC2)c2ccc(F)cc2)cc1	?	-25	-2%	-19%	-24%	?
CCCC[C@@H]1C[C@H]1C(NS(=O)(=O)c1cccc2cccnc12)c1ccc(-c2ccccc2)cc1 (stereo partly drawn)	nt	nt	-4%	nt	nt	nt
CCOC(=O)c1sc2nc(-c3ccco3)c3c(c2c1N)CC(C)(C)OC3	?	-24	?	-17%	?	14%
CCOC(=O)Cc1csc(NC(=O)c2c(O)c3ccccc3n(CCC(C)C)c2=O)n1	10µM*	-2	5%	-10%	-21%	?
COc1c(C)cccc1C(=O)Nc1ccc(N2CCN(C(=O)c3ccccc3C)CC2)cc1	7.9µM*	-36	nt	?	?	?
CCOc1ccc(CN(C)CC(O)COC(c2ccc(OC)cc2)c2ccc(OC)cc2)cc1 (stereo not drawn)	11µM*	-7	12%	?	-7%	?
COc1ccc(NC(C)=O)cc1NC(=O)c1cccn(Cc2ccccc2)c1=O	nt	1	nt	12%[46.1 µM]	-16%	nt
CCOC(=O)C1=C(C)NC(C)=C(C(=O)OCC)C1c1c(F)c(F)c(F)c(F)c1F	nt	nt	nt	16µM*	nt	?
